Shown are actives, neighbours in structure and some others; about 31% of the full set was active somewhere.
CYP2C9 inhib: human CYP2C9 inhibition; inhibition, % at 5 µM; AID 777; hit rate 20% among 96,000; CYP2C9 Supersomes, luciferin-H conversion, luminescence; P11712;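 active = blocking of liver enzyme CYP2C9 beyond about 50% at 5 µM, limit read from the data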
CYP2C9 act: activators of human CYP2C9. hit rate 1.4% among 96,000. AID 1024. recombinant CYP2C9, luciferin-H conversion, luminescence; hits give high values; factor 1 = untreated enzyme, 0 = blocked. P11712. activation factor at 5 µM;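 active = activation factor of 2 or more for CYP2C9 at a 5 µM dose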
CYP2C19 inhib: blocks human cytochrome P450 2C19. CYP2C19 Supersomes, luciferin-H EGE luminescence, 30 min. inhibition, % at 5 µM. hit rate 21% among 96,000. AID 778;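 active = CYP2C19 inhibition above a set limit at 5 µM in the primary screen, cut at about 50% in these data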
CYP2C19 activ: cytochrome P450 2C19 (human) activation | activation factor at 5 µM | P33261 | recombinant CYP2C19, luciferin-H EGE luminescence; hits give high values; 0 = fully inhibited enzyme, 1 = untreated enzyme | 96,000 tested, under 10 active;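 active = activation factor of at least 2 at 5 µM in the primary screen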
Hits are given with their value; n = inactive.

SMILES	CYP2C9 inhib	CYP2C9 act	CYP2C19 inhib	CYP2C19 activ
CCOC(=O)C1CCCN(C(=O)c2cc(-c3ccccc3)on2)C1 (stereo not drawn)	n	2.5	n	n
O=C(O)c1c(-c2ccccc2)c2oc3ccccc3c2[nH]c1=O	n	n	n	n
COc1ccccc1NC(=O)CSc1nc(O)cc(=O)n1-c1ccccc1OC	n	n	n	n
CCOC(=O)CC(=O)CSc1nc(C)nc2c1oc1ccccc12	n	n	n	n
O=C(CSc1nnc2ccccn12)NC(=O)NC1CCCC1	n	n	n	n
CCOC(=O)c1[nH]c2c(c1C)C(=O)CC(c1ccc(F)cc1)C2 (stereo not drawn)	88.1	n	n	n
CO/N=C/NC(=O)c1ccc([N+](=O)[O-])c(CS(=O)(=O)c2ccc(Cl)cc2)c1	n	n	n	n
CCN(CCCNC(=O)C1CCN(S(=O)(=O)c2cnc[nH]2)CC1)c1cccc(C)c1	88	n	78	n
CS(=O)(=O)N(CC(=O)NCc1ccc2c(c1)OCO2)Cc1ccccc1	n	n	62	n
COc1cccc(NC(=O)CSc2nnc(CN3CCOCC3)n2C)c1	n	n	n	n
CCOC(=O)N1CCN(C(=O)CSc2ccccc2)CC1	n	n	n	n
c1ccc(Cn2nnnc2C(c2cccnc2)N2CCN(c3ccccc3)CC2)cc1 (stereo not drawn)	n	n	n	n
O=C(CSc1nnc(-c2ccco2)n1CC1CCCO1)NC1CCCC1 (stereo not drawn)	n	n	54	n
COc1cccc(Oc2ccc(N)cn2)c1	n	n	n	n
O=C(Nc1cccnc1)Nc1ccc(F)c(Cl)c1	76	n	85	n
COc1cccc(Cn2c(-c3cccs3)noc2=O)c1	n	n	82	n
COc1ccc(CN2CC(C(=O)NCCCOC(C)C)CC2=O)cc1 (stereo not drawn)	n	n	n	n
O=C1CN(C(=O)COC(=O)C23CC4CC(CC(O)(C4)C2)C3)c2ccccc2N1	n	n	n	n
Cc1ccc2cc(CN(Cc3cccs3)Cc3nnnn3CC3CCCO3)c(=O)[nH]c2c1C (stereo not drawn)	n	n	55.6	n
Cn1c(C(O)c2ccc(Cl)cc2)nc(Cl)c1Cl (stereo not drawn)	n	n	91	n
NC(=O)C1CCN(Cc2nc(-c3ccccc3)no2)CC1	n	n	n	n
NCc1ccc(-c2nc3ccccc3o2)cc1	70.0	n	98.0	n
O=C(COc1ccc(S(=O)(=O)NC2CCCCC2)cc1Cl)Nc1ccc2c(c1)OCO2	87.1	n	n	n
c1ccc(CCn2nnnc2CN2CCCc3ccccc32)cc1	67	n	96	n
O=S(=O)(NC1CCCC1)c1ccc(S(=O)(=O)N2CCCN(Cc3ccccc3)C2)cc1	95	n	98	n
SMILES	CYP2C9 inhib	CYP2C9 act	CYP2C19 inhib	CYP2C19 activ
O=C(Nc1ccc(-c2cc3ccccc3oc2=O)c(Cl)c1)c1cccnc1	n	2.2	n	n
CCOc1ccc(-c2ncncc2-c2ccc(OC)cc2)c(O)c1	53.7	n	n	n
O=C(CSc1nnc(NC(=O)c2ccco2)s1)NC1CCCC1	n	n	n	n
C=CCn1c(=O)c2ccccc2n2c(SCC(N)=O)nnc12	n	n	n	n
COC(=O)c1ccc(NC(=O)CSc2ccccn2)cc1	54.2	n	81.5	n
COc1ccccc1-c1nnc(SCC(=O)NCc2c(C)c(Cl)cc(C(C)C)c2O)o1	n	3	n	n
Cc1cc(C)nc(-n2nc(C)cc2NC(=O)c2cccc(S(=O)(=O)N3CCCCC3)c2)n1	n	n	n	n
COc1ccc(CCC(=O)Nc2nc3ccccc3[nH]2)cc1OC	n	n	n	n
Cc1ccc(S(=O)(=O)C(C#N)c2nc3ccccc3nc2N2CCCC2)cc1 (stereo not drawn)	54.6	n	87.4	n
COC(=O)c1[nH]c2ccc(Cl)cc2c1NC(=O)CCN1CCOCC1	n	n	n	n
CSc1nnc(-c2ccc(S(=O)(=O)N3CCCC3)cc2)n1C	n	n	n	n
Oc1ccc(-c2nc3ccccn3c2NCc2ccco2)cc1	77.4	n	n	n
CCN1CCN(C(=O)c2cc3sccc3n2CC(=O)c2ccccc2)CC1	n	n	59	n
Cc1nc2ccccc2c2c1C(=O)N(Cc1cccnc1)C2=O	n	n	97	n
COc1cccc(C2C(C(C)=O)=C(O)C(=O)N2Cc2ccco2)c1 (stereo not drawn)	n	n	n	n
CCC(C)(C)n1nnnc1CN1CCc2ccccc21	n	n	61	n
CN(C)CCN1C(=O)c2oc3ccc(Cl)cc3c(=O)c2C1c1cccc(Br)c1 (stereo not drawn)	n	n	n	n
CN(C)CCOc1nc(-c2ccccc2)nc2c1oc1ccccc12	n	n	n	n

Screening data as filed in PubChem BioAssay.
